Active and inactive are the calls of the source. Calls come from the whole dose curve; as a rule, active = well fitted curve in the direction sought with a large enough effect in the repeat runs; inconclusive = weak or mixed curves; inactive = flat fitted curve, though single readings scatter.
experiment: qHTS assay to test for compound auto fluorescence at 590 nm (red) in HEK293 cells (AID 720679); settings: red autofluorescence 540/590 nm; series mostly up to 91.3 µM
From the text: National Center for Advancing Translational Sciences [NCATS]
NIH Chemical Genomics Center [NCGC]
U.S. Environmental Protection Agency [EPA]
National Institutes of Environmental Health Sciences [NIEHS]
National Toxicology Program [NTP]
U.S. Food and Drug Administration [FDA]
Compound auto fluorescence often interferes with screening of the compound library against various biological targets and signaling pathways. Some of these compounds may have fluorophoric properties. Such properties may interfere with the assay outputs resulting in false positives and/or negatives. To decrease such complications and ensure the compound activities are relevant in terms of biological response, the Tox21 10K compound library was screened for auto fluorescence.
From the fluorophores used as reporter signals in our screening assays, the auto fluorescence equivalencies of compounds against three fluorophores have been evaluated: Triamterene, Fluorescein and Rose Bengal sodium for blue, green and red fluorescence, respectively. The fluorescence intensities were measured using Excitation/Emission wavelengths at 405/460nm, 485/535nm and 540/590nm for blue, green and red labels, respectively. This assay includes the red fluorescence data.
Tox21 Assay Protocol Summary:
2,000 HEK293 cells in 5 uL of culture medium containing 10% dialyzed FBS per well were dispensed into black wall/clear bottom 1536-well plates using a Multidrop Combi Dispenser (Thermo Scientific). The assay plates were incubated for 4-5 hr at 37C to allow cell attachment to the well bottom, followed by the transfer of 23 nL compound or DMSO vehicle by a pintool work station (Kalypsys, San Diego, CA). After the assay plates were incubated overnight at 37C and 5% CO2, fluorescence intensities in the assay plates were measured by an Envision (PerkinElmer, Shelton, CT) plate reader using three labels for measuring blue, green and red fluorescence at […] 460, 535 and 590nm respectively.

Structure (SMILES)	outcome
CC(C)(O)c1ccccc1CC[C@@H](SCC1(CC(=O)O)CC1)c1cccc(/C=C/c2ccc3ccc(Cl)cc3n2)c1	inactive
CC(N)CN (stereo not given)	inactive
CC(=O)Oc1ccc(C(=C2CCCCC2)c2ccc(OC(C)=O)cc2)cc1	inactive
O=C1OCCN1/N=C/c1ccc([N+](=O)[O-])o1	inactive
CC(CCO)CCc1ccccc1 (stereo not given)	inactive
CC1(C)C(=O)N(Br)C(=O)N1Cl	inactive
C[C@@H]1C[C@H]2[C@@H]3CCC4=CC(=O)C=C[C@]4(C)[C@@]3(F)[C@@H](O)C[C@]2(C)[C@@]1(O)C(=O)CO	inactive
C[C@]12CCC(=O)C=C1C=C[C@@H]1[C@@H]2CC[C@@]2(C)[C@H]1CC[C@@]21CCC(=O)O1	inactive
Nc1nccs1	inactive
CCCCCCCCCCCCCCC[C@H](O)[C@@H](N)CO	inactive
O=C(O)c1snc(Cl)c1Cl	inactive
NC(=O)Nc1ccc(Cl)c(Cl)c1	inactive
Brc1cc(-c2ccc(Br)c(Br)c2Br)cc(Br)c1Br	inactive
O=S1OCCO1	inactive
COc1cc2ncnc(Nc3ccc(F)c(Cl)c3)c2cc1OCCCN1CCOCC1	inactive
CN1CCN(c2c(F)cc3c(=O)c(C(=O)O)cn4c3c2OCN4C)CC1	inactive
CCC(C(=O)OCCOCCN(CC)CC)c1ccccc1 (stereo not given)	inactive
CC(=O)Nc1ccc(N)cc1	inactive
CNC(=S)NC	inactive
C=CCOC(=O)/C=C\C(=O)OCC=C	inactive

Structure (SMILES)	outcome
CCOC(=O)[C@@H](C)Oc1ccc(Oc2nc3ccc(Cl)cc3o2)cc1	inactive
C[Si](NC1CCCCC1)(NC1CCCCC1)NC1CCCCC1	inactive
COCCOC	inactive
CC(C)c1nnc2ccc(-c3ocnc3-c3cc(F)ccc3F)cn12	inactive
CC1(C)C2=CCCC(C)(C)[C@]23CC[C@H]1C3	inactive
Cc1nccn1-c1ccc(Sc2cccc(C3(C(N)=O)CCOCC3)c2)cc1	inactive
Cc1cnc(C)c(C)n1	inactive
CCCCCCCCCCCC[N+](C)(C)CC(=O)[O-]	inactive
CC1CN(c2cc3c(cc2F)c(=O)c(C(=O)O)cn3-c2ccc(F)cc2F)CCN1 (stereo not given)	inactive
Fc1ccccc1[C@@H](F)COC1CCC(Nc2ncnc3[nH]ncc23)CC1 (stereo not given in full)	inactive
OCCSc1ccccc1	inactive
CCOC(=O)C(C)Oc1ccc(Oc2nc3ccc(Cl)cc3o2)cc1 (stereo not given)	inactive
CCCCCCCCCCCC[N+](C)(C)CCCS(=O)(=O)[O-]	inactive
CCCCCC=CCC=CCCCCCCCC(=O)OCC	inactive
OC/C(Br)=C(\Br)CO	inactive
CCCCC(CC)CNCC(CC)CCCC (stereo not given)	inactive
O=C(O)c1cccnc1C(=O)O	inactive
Cc1cc(O)c2c(O)c3c(O)cccc3cc2c1	inactive
CC(C)CCCCCCOC(=O)CCCCC(=O)OCCCCCCC(C)C	inactive
Cc1cc(O)c(C(C)C)cc1Cl	inactive

Source: PubChem BioAssay (Tox21)
